Most compounds without a hit are left out; they make up all but 3.7% or so of the library.
BoNT F protease – BoNT/F light chain protease inhibitors, primary screen, biochemical, flow cytometry, MLPCN library; AID 588497, 2011; Botulinum neurotoxin type F light chain protease (Clostridium botulinum); Multiplex microsphere protease cleavage assay; 360,000 tested, 0.22% active; inhibition, % at 10 µM; in the data active means inhibition above about 35%, passing the limit was not always enough; inconclusive means no clear call, values can overlap the other calls
Autofluor counter – counter-screen for toxin protease inhibitors: compound fluorescence; 360,000 tested, 3.1% active; compound autofluorescence counterscreen, microsphere flow cytometry; hits give high values; fluorescence intensity (no concentration beside the values); AID 624483; in the data active means fluorescence intensity above about 16000; inconclusive means no clear call, values can overlap the other calls
MazF activator – activators of E. coli MazEF toxin-antitoxin RNase, primary screen, biochemical, fluorescence, uHTS; Endoribonuclease toxin MazF (Escherichia coli (strain K12)), P0AE70; FAM/BHQ RNA-DNA oligo cleavage fluorescence, 5 h; activation, % at 20 µM; 350,000 tested, 0.32% active; in the data active means activation above about 50%
Target sequence (P0AE70 whole entry, looked up): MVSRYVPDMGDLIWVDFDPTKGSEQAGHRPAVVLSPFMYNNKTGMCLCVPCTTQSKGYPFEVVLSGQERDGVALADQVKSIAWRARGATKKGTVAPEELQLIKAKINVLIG
Anthrax LF prot – Bacillus anthracis LF protease inhibitors, primary screen, biochemical, multiplex microsphere, MLPCN library | multiplex microsphere protease cleavage assay | Lethal factor (Bacillus anthracis), P15917 | inhibition, % at 10 µM | 360,000 tested, 0.12% active
BoNT A protease – BoNT/A light chain protease inhibitors, primary screen, biochemical, flow cytometry, MLPCN library. inhibition, % at 10 µM. 360,000 tested, 0.17% active. AID 588499, 2011. multiplex microsphere protease substrate cleavage. Botulinum neurotoxin type A light chain protease (Clostridium botulinum A str. ATCC 3502)
Numbers stand for hits; i = inactive; ? = inconclusive; nt = no result shown; + = active, no number. Unless noted, no stated cut-off is given here; in the data, active means inhibition above about 30%; inconclusive means no clear call, values can overlap the other calls; inactive means below that.

SMILES	BoNT F protease	Autofluor counter	MazF activator	Anthrax LF prot	BoNT A protease
N#CCN1CCN(CC(=O)c2ccc(Br)cc2)CC1	i	i	i	i	i
O=C(CSCc1cnn(-c2ccccc2)c1-n1cccc1)N1CCN(Cc2ccccc2)CC1	i	18611	i	i	?
O=C(Nc1nccs1)C1CCCN1S(=O)(=O)c1ccc(Cl)cc1 (centres undefined)	i	i	i	i	i
Cn1c(=O)c2c(nc(OCc3ccc4c(c3)OCO4)n2Cc2ccccc2Cl)n(C)c1=O	i	i	i	i	i
Cc1cccc2[nH]c3c(N4CCN(C(=O)c5ccco5)CC4)ncnc3c12	i	24618	i	i	i
C/C(=N\Nc1cc(Cl)nc(C)n1)c1ccc(Cl)c(Cl)c1	i	i	i	i	i
CCCCCOc1ccc(C(=O)NCC2(c3ccccc3)CCOCC2)cc1	i	16606	i	i	i
CCCC(=O)C1=C(N2CCCCC2)CC(C)(C)C(C(=O)OC)C1=O (centres undefined)	i	i	i	i	i
O=c1cc(CN2CCCc3ccccc32)nc2sccn12	i	i	91	i	i
CNC(=O)c1ccccc1Sc1cccc2cccc(C(=O)O)c12	i	i	i	i	i
COc1nsnc1N1CCOCC1	i	i	i	i	i
Cc1ccc(Cn2ccc(NC(=O)c3cc(-c4cccs4)on3)n2)cc1	i	25079	i	i	i
CCOC(=O)c1cc(-c2ccc(Cl)cc2)nc2c1c(C)nn2CCC#N	i	i	i	i	i
CCOC(=O)C1CCCN(CC(=O)Nc2cc(C)cc(C)c2)C1 (centres undefined)	i	i	i	i	i
O=C(CN(Cc1ccccc1Cl)C(=O)c1csnn1)NCCc1ccccc1	i	i	i	i	i
Cn1cccc1Cc1nnc(SCC(=O)NCC2CCCO2)n1CCc1ccccc1 (centres undefined)	i	22577	i	i	?
O=C1c2cccc3c(O)ccc(c23)C(=O)N1Cc1ccccc1	110.9	i	380.0	51.0	i
COc1ccc(Oc2nc3ccccc3n3cccc23)cc1	i	i	i	i	i
Cn1c(SCc2ccc(Cl)cc2Cl)nc(C(F)(F)F)cc1=O	i	i	i	i	i
COc1ccc(-n2c(O)c(C=Nc3ccccc3)c3ccccc3c2=O)cc1	i	i	i	i	i
O=C(NCc1ccccc1)NC(O)C(Cl)(Cl)Cl (centres undefined)	i	i	i	i	i
Cc1cc(C)n(C(=O)c2ccc(C)c(S(=O)(=O)N3CCCCC3)c2)n1	i	16992	i	i	i
CC1(C)OC(c2ccccc2)=C/C(=C/C=C2C(=O)NC(=S)NC2=O)O1	nt	nt	+	nt	nt
CCOc1cc(C2C3=C(CCCC3=O)Nc3nc(C(=O)OC)nn32)ccc1OC (centres undefined)	i	22585	i	i	i
COC(=O)CSc1nc(C)cc(C)n1	i	i	i	i	i
SMILES	BoNT F protease	Autofluor counter	MazF activator	Anthrax LF prot	BoNT A protease
C=CCOc1nc2c(c(=O)n(C)c(=O)n2C)n1Cc1ccccc1Cl	i	20534	i	i	i
O=C(CCc1ccccc1)Nc1ccc(NC(=O)c2ccco2)nc1	nt	nt	618	nt	nt
Cc1ccc(C(=O)NN(CCC(=O)NC(C)(C)C)C2=NS(=O)(=O)c3ccccc32)cc1	i	i	i	i	i
CCn1ncc(/C=C/C(=O)Nc2c(C)nn(CC)c2C)c1C	i	20272	i	i	i
CCCc1ccc(Oc2cc(C)nc(N3CCOCC3)n2)cc1	i	i	i	i	i
Cc1noc(C)c1C(=O)NC1CCCc2ccccc21 (centres undefined)	i	21318	i	i	i
CCCCn1c(N)c(N(CCOC)C(=O)CN2c3ccccc3CC2C)c(=O)[nH]c1=O (centres undefined)	i	i	i	i	i
Nc1c(C2=NCCO2)nnn1Cc1ccccc1	i	17624	i	i	i
CCOC(=O)c1sc(NC(=O)CN2CCN(c3ccccc3)CC2)nc1C	?	i	i	i	i
c1ccc(Cn2nnc3c(NCCN4CCOCC4)ncnc32)cc1	i	22975	i	i	i
CCNC(=S)NNC(=O)C(c1ccccc1)c1ccccc1	i	i	i	i	i
O=C(N/N=C/c1ccc(O)cc1O)c1ccc(NC(=O)C2CCCCC2)cc1	i	i	i	36	i
CCCCC(=O)N1CCCC(c2nc3c(nnn3Cc3cc(C)ccc3C)c(=O)[nH]2)C1 (centres undefined)	i	i	i	i	i
COc1ccc(NC(=O)N(C)C[C@H]2OCc3cnnn3CCCC(=O)N([C@@H](C)CO)C[C@H]2C)cc1	i	i	i	i	i
O=C(CSc1nc(-c2ccccc2)nc2ccccc12)Nc1nccs1	i	i	136	i	i
CC1(C(=O)NS(=O)(=O)C2CC2)CCN(C(=O)c2cc3ccccc3s2)C1 (centres undefined)	i	i	nt	i	i
CCc1nc2sc3ccccc3c(=O)c2c(=O)n1CCOC	i	19591	i	i	i
Cc1ccc(CSc2nncn2-c2ccccn2)cc1	i	i	i	i	i
O=C(CN1C(=O)COc2ccccc21)NCc1ccc(C(=O)O)cc1	i	22844	i	i	i
Cc1ccc(NC(=O)C(C)SCC(=O)Nc2ccc(F)cc2)cc1S(=O)(=O)N1CCOCC1 (centres undefined)	i	i	i	i	i
CCOC(=O)c1sc(NS(=O)(=O)c2ccccc2Cl)nc1C	i	26130	i	i	i
COc1cc(NC(=O)C2CC(=O)NC3=C2C(=O)CCC3)cc(OC)c1 (centres undefined)	i	20659	i	i	i
Clc1ccc(CSc2nncn2-c2ccccn2)cc1	i	23849	i	i	i
O[C@H]1CN(Cc2cccs2)[C@@H](c2ccccc2)C[C@@H]1n1cc(-c2ccc(F)cc2)nn1	i	i	i	i	i
COc1ccccc1N1CCN(C(=O)C(NS(=O)(=O)c2cccs2)c2ccccc2)CC1 (centres undefined)	i	16978	i	i	i
SMILES	BoNT F protease	Autofluor counter	MazF activator	Anthrax LF prot	BoNT A protease
COc1ccc(C(=O)NCC23C=CC(O2)C2C(=O)N(Cc4ccccc4)C(=O)C23)cc1 (centres undefined)	i	19591	i	i	?
COC(=O)[C@]1(Cc2ccccc2)N[C@H](CN(C)C(=O)c2ccccc2)[C@@H]2C(=O)N(Cc3ccccc3)C(=O)[C@@H]21	i	i	i	i	i
CCN1C(=O)/C(=C\N2CCN(c3ccc(F)cc3)CC2)SC1=S	i	16210	i	i	?
COc1ccc(OC)c(C(=O)COC(=O)c2c(OC)cccc2OC)c1	i	i	i	i	i
CC(C)C1Cc2[nH]c(=S)[nH]c(=O)c2C(c2ccc(Cl)cc2)O1 (centres undefined)	i	i	nt	i	i
CCOC(=O)c1c(S(=O)(=O)NCC(=O)N2CCN(c3ccc(OC)cc3)CC2)c(C)n(C)c1C	i	i	i	i	i
Cc1nc(NC(=O)/C=C/c2ccccc2)sc1C(=O)Nc1ccc(Cl)cc1	i	23690	i	i	i
C#CCOCCOCCOCCNc1nc(N2CCN(C(=O)CCCCCCCCCCNC(=O)Cn3cc(CCCCCN)nn3)CC2)nc(N2CCN(C(=O)CCCCCCCCCCNC(=O)[C@@H](CCSC)n3cc(CCO)nn3)CC2)n1	i	i	i	i	i
